In PubChem BioAssay (Tox21):
Where “and” joins values, the source holds several entries; their conditions need not be identical. Identical values can stand only once. Inconclusive results are not listed. A structure can be active in one record and inactive in another. Calls of active or inactive are those of the source. The call rests on the fitted dose curve; in most records, active means well fitted cell-killing curve with a large enough effect in the repeat runs; inconclusive means weak or mixed curves, or effect the other way; inactive means no such curve, though single readings can be large or run the other way.

Assay: qHTS assay to identify small molecule antagonists of the sonic hedgehog signaling (Shh) pathway - cell viability counter screen (AID 1259367); further: nearly all actives have a fitted effect of over 55% in size
Details: NIH/3T3 Gli1-Luc viability, CellTiter-Fluor, 24 h; series mostly up to 42.5 µM
Excerpt: National Center for Advancing Translational Sciences [NCATS]
NIH Chemical Genomics Center [NCGC]
U.S. Environmental Protection Agency [EPA]
National Institutes of Environmental Health Sciences [NIEHS]
National Toxicology Program [NTP]
U.S. Food and Drug Administration [FDA]
The sonic hedgehog (Shh) pathway is essential for normal embryonic development. Dysregulation of the Shh pathway can cause severe developmental defects in organs. Therefore chemicals that interfere with the pathway are potential developmental toxicants. A cell line designated 3T3Gli1-Luc (DMB/OARSA/CFSAN/FDA, Laurel, MD), a NIH/3T3 derived clone containing stably integrated Gli1-Luc reporter is used to detect chemical interference of the Shh pathway, by changes in the expression of the firefly Luc gene under the control of the Gli1 transcriptional response element. This cell line was used to screen Tox21 libraries for identifying and prioritizing the potential developmental toxicants that interfere Shh pathway. Conditioned medium-stimulated mode was used to screen for chemicals inhibiting Shh signaling. The cytotoxicity of the compounds was tested in parallel by measuring the cell viability using CellTiter-Fluor assay system (Promega, Madison, WI) in the same wells.
Tox21 Assay Protocol Summary:
3T3 Gli1-Luc cells were dispensed at 2,000 per well in 5uL of culture medium into white solid bottom 1536-well plates (Greiner Bio-One, Monroe, NC) using a Multidrop Combi (Thermo Scientific, Waltham, MA) dispenser. The assay plates were incubated at 37 C and 5% CO2 for 4hr, and then 23nL of compounds dissolved in DMSO and positive control were transferred using a Pintool station (Wako, San Diego, CA). The compound transfer was followed by the addition of 1ul conditioned medium or assay buffer using two separate tips of Flying Reagent Dispenser (FRD, Aurora Discovery, San Diego, CA). The assay plates were incubated at 37C and 5% CO2 for 24hr. For viability read, after 23hr of compound treatment, 1uL of CellTiter-Fluor reagent (Promega Corporation, Madison, WI) was added to each well of the assay plates using Flying Reagent Dispenser (FRD, Aurora Discovery, San Diego, CA) and incubated the assay plates at 37C for 1hr. The fluorescence signal was quantified using a ViewLux plate reader (Perkin Elmer, Shelton, CT).
Potency means the concentration at half of the fitted maximal effect.

Structure (SMILES)	Potency
Nc1ccccc1O	19.1 µM (active)
C=CC(=O)OCC(CO)(COCC(COC(=O)C=C)(COC(=O)C=C)COC(=O)C=C)COC(=O)C=C	3.03 µM (active)
Oc1ccc2cc(SSc3ccc4cc(O)ccc4c3)ccc2c1	61.2 µM (active) and 48.6 µM (active)
On1ccccc1=S	3.03 µM (active)
Cc1cccc2c1cc1ccc3cccc4ccc2c1c34	inactive
CCCCCCCC[N+](CCCCCCCC)(CCCCCCCC)CCCCCCCC	27.3 µM (active)
Cc1cc(O)c(C(C)(C)C)cc1C(C)(C)C	61.1 µM (active)
Clc1ccc2cc3ccccc3cc2c1	inactive
CCCN(CCC)C(=O)C(CCC(=O)OCCCN1CCN(CCOC(=O)Cc2c(C)n(C(=O)c3ccc(Cl)cc3)c3ccc(OC)cc23)CC1)NC(=O)c1ccccc1 (stereo not given)	10.6 µM (active)
Oc1ccc2c(c1)-c1ccccc1C2	inactive
O=C1c2c(O)ccc(Nc3ccc(CCO)cc3)c2C(=O)c2c([N+](=O)[O-])ccc(O)c21	48.6 µM (active)
Cc1cc(O)c(Cl)c(C)c1Cl	24.3 µM (active)
O=C(NOCC1CC1)c1ccc(F)c(F)c1Nc1ccc(I)cc1Cl	inactive
CCCCCCCCCCCCCC[P+](CCCC)(CCCC)CCCC (tested in a mixture with another compound)	61.5 µM (active)
C[C@H](CCC(=O)O)[C@H]1CC[C@H]2[C@@H]3CC[C@@H]4C[C@H](O)CC[C@]4(C)[C@H]3CC[C@]12C	inactive
O=C1CCCc2c1cc1ccc3cccc4ccc2c1c34	inactive
CCCCCCCCCCC=O	inactive
CCCC1O[C@@H]2C[C@H]3[C@@H]4CCC5=CC(=O)C=C[C@]5(C)[C@H]4[C@@H](O)C[C@]3(C)[C@]2(C(=O)CO)O1 (stereo not given in full)	38.6 µM (active)
ON=C1CCCC1	inactive
CCc1cc(SCc2sc(-c3ccc(C(F)(F)F)cc3)nc2CN2CCN(c3ccc(OC)cc3)CC2)ccc1OCC(=O)O	inactive

Structure (SMILES)	Potency
COc1c(C)c2c(c(O)c1C/C=C(\C)CCC(=O)O)C(=O)OC2	inactive
COc1ccc(-c2ccc3cc(C(=O)O)ccc3c2)cc1C12CC3CC(CC(C3)C1)C2	inactive
Cc1onc(-c2ccccc2Cl)c1C(=O)N[C@@H]1C(=O)N2[C@@H]1SC(C)(C)[C@@H]2C(=O)O	inactive
N=C1N=C(N)c2cc3ccccc3cc21	24.3 µM (active)
N=C1C=CC(=C(c2ccc(N)cc2)c2ccc(N)cc2)C=C1	19.3 µM (active)
CCCCCCCCCCCCCCCC(=O)OC[C@H](O)[C@H]1OC(=O)C(O)=C1O	inactive
OC1(c2ccc(Cl)c(C(F)(F)F)c2)CCN(CCCC(c2ccc(F)cc2)c2ccc(F)cc2)CC1	18.8 µM (active)
CCc1cc(Cc2cc(CC)cc(C(C)(C)C)c2O)c(O)c(C(C)(C)C)c1	61.1 µM (active)
CC(C)(C)CC(C)(C)c1ccc(OCCOCC[N+](C)(C)Cc2ccccc2)cc1	61.1 µM (active) and inactive
O=[N+]([O-])c1cc([N+](=O)[O-])c2ccc(S(=O)(=O)O)cc2c1O	8.58 µM (active)
NNC(=O)c1cccc(C(=O)NN)c1	inactive
Cc1ccc(O)c(C(C)(C)C)c1	inactive
CCCCCCCCOC(=O)c1ccc(O)cc1	inactive
NC(=O)NS(=O)(=O)c1ccc(N)cc1	inactive
CSc1ccc(/C=C2/C(C)=C(CC(=O)O)c3cc(F)ccc32)cc1	inactive
CCOC(=O)c1nc(C(Cl)(Cl)Cl)n(-c2ccc(Cl)cc2Cl)n1	61.1 µM (active)
CCC(C)Nc1ccc(NC(C)CC)cc1 (stereo not given)	19.7 µM (active)
Oc1ccc(Cl)cc1Sc1cc(Cl)ccc1O	30.6 µM (active) and inactive
Cc1cc(O)c(C(C)(C)C)cc1Sc1cc(C(C)(C)C)c(O)cc1C	19.3 µM (active)
CCCCCCCCCCCCCCCCCC[N+](C)(C)Cc1ccccc1	30.9 µM (active)
